Results taken from publication PMC7862700, “An all-to-all approach to the identification of sequence-specific readers for epigenetic DNA modifications on cytosine”.

Key:
Experiment in all cases: DAPPL (digital affinity profiling via proximity ligation, sequencing); 10 mM Tris-HCl pH 7.5, 50 mM NaCl, 1 mM DTT, 4% glycerol, room temperature, 30 min; GST-TFs on glutathione beads, 16-mer random dsDNA library, 0.1% formaldehyde crosslink after washing; high values mean tight binding
FEV = biological target: T1, FEV (Homo sapiens, UniProt Q99581 1-238); conditions: protein: recombinant; tags: N-terminal GST; dsDNA, one strand shown
T1 sequence: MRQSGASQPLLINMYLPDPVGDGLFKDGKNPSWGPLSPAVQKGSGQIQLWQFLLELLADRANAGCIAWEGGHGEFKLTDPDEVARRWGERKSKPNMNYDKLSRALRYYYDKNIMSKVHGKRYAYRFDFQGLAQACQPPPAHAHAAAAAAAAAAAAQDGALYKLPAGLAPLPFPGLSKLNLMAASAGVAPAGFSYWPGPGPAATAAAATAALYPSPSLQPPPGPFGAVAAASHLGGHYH
Method in brief: (§1)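 Human transcription factors carrying a GST fusion were produced in yeast, bound to glutathione beads, tagged with DNA barcodes and pooled together with a tag-only sample. Each pool was held with 200 nmole of a random double-stranded 16-mer DNA library in Tris/NaCl/DTT/glycerol buffer for 30 min at room temperature, then washed, crosslinked in 0.1% formaldehyde, proximity-ligated with BsaI/T4 ligase (1 h, 37 °C), PCR-amplified and sequenced on an Illumina NextSeq500. Binding signal is the read frequency of each hexamer for a given factor divided by its frequency in the tag-only sample.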

ETV5 = ETV5 (Homo sapiens, UniProt P41161 1-510); conditions: protein: recombinant; tags: N-terminal GST; dsDNA, one strand shown
Method in brief: as §1

HSF1 = HSF1 (Homo sapiens, UniProt Q00613 1-529); conditions: protein: recombinant; tags: N-terminal GST; chain copies: 3; dsDNA, one strand shown
Method in brief: as §1

SPIC = biological target: T2, SPIC (Homo sapiens, UniProt Q8N5J4 1-248); conditions: protein: recombinant; tags: N-terminal GST; dsDNA, one strand shown
T2 sequence: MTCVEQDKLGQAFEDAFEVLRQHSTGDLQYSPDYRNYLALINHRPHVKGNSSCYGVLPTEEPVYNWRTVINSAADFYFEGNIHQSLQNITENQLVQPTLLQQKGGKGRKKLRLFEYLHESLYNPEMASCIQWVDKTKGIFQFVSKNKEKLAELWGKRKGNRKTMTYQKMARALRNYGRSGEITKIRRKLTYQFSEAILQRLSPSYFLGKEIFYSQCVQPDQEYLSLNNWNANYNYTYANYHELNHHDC
Method in brief: as §1

ELF4 = ELF4 (Homo sapiens, UniProt Q99607 1-663); conditions: protein: recombinant; tags: N-terminal GST; dsDNA, one strand shown
Method in brief: as §1

ELK4 = biological target: T3, ELK4 (Homo sapiens, UniProt P28324-2 1-405); conditions: protein: recombinant; tags: N-terminal GST; dsDNA, one strand shown
T3 sequence: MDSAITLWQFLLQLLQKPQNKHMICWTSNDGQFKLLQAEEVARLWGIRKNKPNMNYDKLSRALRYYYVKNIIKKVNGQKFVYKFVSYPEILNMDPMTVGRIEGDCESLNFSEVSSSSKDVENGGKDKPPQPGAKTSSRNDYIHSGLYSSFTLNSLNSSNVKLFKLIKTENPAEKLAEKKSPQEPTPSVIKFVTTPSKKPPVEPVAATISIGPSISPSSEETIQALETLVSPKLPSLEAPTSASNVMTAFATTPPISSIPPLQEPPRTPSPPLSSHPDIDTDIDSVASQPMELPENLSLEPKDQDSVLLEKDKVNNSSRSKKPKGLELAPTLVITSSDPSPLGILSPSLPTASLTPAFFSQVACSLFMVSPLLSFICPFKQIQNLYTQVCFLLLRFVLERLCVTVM
Method in brief: as §1

ETV2 = biological target: T4, ETV2 (Homo sapiens, UniProt O00321 1-342); conditions: protein: recombinant; tags: N-terminal GST; dsDNA, one strand shown
T4 sequence: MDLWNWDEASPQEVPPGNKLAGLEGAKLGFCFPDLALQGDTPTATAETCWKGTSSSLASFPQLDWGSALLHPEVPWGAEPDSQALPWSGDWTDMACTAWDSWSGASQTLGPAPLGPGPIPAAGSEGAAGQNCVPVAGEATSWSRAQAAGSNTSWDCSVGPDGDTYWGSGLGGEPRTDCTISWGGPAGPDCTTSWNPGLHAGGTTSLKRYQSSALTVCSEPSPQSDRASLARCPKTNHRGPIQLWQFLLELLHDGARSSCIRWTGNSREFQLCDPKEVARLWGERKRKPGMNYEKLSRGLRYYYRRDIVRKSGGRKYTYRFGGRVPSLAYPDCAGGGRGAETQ
Method in brief: as §1

ELF3 = biological target: T5, ELF3 (Homo sapiens, UniProt P78545 1-371); conditions: protein: recombinant; tags: N-terminal GST; dsDNA, one strand shown
T5 sequence: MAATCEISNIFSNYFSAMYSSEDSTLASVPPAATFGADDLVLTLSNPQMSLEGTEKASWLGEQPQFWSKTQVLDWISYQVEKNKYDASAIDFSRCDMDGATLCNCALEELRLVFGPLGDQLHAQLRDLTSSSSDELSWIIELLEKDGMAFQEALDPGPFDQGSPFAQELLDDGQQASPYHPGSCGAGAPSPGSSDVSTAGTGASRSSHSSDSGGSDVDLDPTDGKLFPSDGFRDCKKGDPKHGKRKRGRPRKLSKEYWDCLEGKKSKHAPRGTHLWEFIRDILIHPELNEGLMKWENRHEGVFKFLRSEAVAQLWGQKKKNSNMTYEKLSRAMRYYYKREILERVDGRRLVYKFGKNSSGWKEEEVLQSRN
Method in brief: as §1

CRX = CRX (Homo sapiens, UniProt O43186 1-299); conditions: protein: recombinant; tags: N-terminal GST; dsDNA, one strand shown
Method in brief: as §1

ETV1 = ETV1 (Homo sapiens, UniProt P50549 1-477); conditions: protein: recombinant; tags: N-terminal GST; dsDNA, one strand shown
Method in brief: as §1

Chain of ELF4 (Q99607 whole entry): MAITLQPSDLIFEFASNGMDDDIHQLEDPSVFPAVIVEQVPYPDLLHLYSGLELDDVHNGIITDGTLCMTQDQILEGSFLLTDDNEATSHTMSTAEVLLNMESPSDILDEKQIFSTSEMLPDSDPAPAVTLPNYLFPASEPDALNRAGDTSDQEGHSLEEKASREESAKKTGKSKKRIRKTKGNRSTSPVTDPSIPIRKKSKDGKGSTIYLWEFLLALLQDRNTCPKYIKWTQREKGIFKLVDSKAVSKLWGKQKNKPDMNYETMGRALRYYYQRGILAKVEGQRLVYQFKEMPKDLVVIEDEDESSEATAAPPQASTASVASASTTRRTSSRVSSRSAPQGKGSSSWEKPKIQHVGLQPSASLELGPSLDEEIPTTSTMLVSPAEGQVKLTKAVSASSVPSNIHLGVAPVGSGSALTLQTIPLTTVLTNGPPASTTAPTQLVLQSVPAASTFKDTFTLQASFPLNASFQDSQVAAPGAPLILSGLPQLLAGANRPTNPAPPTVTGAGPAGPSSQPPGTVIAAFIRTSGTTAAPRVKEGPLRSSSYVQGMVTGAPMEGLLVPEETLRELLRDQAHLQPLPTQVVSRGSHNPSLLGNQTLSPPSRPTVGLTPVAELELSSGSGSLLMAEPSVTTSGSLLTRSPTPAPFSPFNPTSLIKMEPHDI
Chain of CRX (O43186 whole entry): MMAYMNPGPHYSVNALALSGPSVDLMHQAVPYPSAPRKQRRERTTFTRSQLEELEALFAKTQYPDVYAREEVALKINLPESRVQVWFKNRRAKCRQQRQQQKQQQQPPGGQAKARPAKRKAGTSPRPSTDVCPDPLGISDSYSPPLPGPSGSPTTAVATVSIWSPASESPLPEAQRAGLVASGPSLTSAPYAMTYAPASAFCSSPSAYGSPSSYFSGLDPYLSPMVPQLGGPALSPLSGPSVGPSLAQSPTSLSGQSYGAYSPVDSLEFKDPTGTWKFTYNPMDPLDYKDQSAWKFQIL
Chain of HSF1 (Q00613 whole entry): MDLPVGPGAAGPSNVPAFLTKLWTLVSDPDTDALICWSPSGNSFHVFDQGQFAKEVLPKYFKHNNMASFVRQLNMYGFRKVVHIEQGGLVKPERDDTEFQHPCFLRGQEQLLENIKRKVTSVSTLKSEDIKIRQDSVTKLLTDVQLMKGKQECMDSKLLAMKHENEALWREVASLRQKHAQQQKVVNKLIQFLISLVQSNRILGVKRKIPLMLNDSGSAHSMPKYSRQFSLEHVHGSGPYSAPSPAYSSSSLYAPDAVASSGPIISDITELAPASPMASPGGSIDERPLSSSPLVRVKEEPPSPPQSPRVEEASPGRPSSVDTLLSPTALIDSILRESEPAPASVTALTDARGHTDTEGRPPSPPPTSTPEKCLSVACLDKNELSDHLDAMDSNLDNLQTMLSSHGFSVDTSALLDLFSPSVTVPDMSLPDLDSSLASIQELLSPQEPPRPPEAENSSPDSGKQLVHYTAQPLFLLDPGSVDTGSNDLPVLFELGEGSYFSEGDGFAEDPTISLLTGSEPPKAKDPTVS
Chain of ETV5 (P41161 whole entry): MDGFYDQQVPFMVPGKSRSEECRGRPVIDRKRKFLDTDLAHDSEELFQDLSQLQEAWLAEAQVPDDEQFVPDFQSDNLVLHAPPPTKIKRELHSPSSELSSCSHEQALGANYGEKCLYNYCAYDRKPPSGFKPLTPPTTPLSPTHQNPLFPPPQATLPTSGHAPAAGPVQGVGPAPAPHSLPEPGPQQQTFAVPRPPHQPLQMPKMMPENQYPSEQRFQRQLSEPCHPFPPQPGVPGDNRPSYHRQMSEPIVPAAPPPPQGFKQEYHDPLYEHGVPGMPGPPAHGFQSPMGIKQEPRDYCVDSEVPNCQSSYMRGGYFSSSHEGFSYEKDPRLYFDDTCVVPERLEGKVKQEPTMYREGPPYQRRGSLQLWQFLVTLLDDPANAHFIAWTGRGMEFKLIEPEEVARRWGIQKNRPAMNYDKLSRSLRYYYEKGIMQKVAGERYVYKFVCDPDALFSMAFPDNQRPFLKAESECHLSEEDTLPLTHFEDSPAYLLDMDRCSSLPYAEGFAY
Chain of ETV1 (P50549 whole entry): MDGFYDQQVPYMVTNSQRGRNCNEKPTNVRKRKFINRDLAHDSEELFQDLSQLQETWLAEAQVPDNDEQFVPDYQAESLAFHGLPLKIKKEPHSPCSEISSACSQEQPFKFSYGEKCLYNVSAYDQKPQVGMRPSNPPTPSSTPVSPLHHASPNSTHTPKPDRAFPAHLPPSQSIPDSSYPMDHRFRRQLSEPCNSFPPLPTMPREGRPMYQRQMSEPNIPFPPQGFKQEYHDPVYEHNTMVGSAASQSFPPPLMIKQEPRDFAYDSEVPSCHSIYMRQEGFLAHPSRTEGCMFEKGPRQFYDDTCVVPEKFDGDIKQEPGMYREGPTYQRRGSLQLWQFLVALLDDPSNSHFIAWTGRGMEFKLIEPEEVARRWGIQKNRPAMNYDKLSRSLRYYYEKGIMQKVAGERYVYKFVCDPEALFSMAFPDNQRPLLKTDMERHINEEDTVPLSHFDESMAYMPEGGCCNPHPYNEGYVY

Row | Sequence | binding signal (FEV) | binding signal (ETV5) | binding signal (HSF1) | binding signal (SPIC) | binding signal (ELF4) | binding signal (ELK4) | binding signal (ETV2) | binding signal (ELF3) | binding signal (CRX) | binding signal (ETV1)
1 | TCAATA | 1.15 fold enrichment (6-mer frequency, TF over GST control) | 1.21 fold enrichment (6-mer frequency, TF over GST control) | 1.18 fold enrichment (6-mer frequency, TF over GST control) | 1.06 fold enrichment (6-mer frequency, TF over GST control) | 1.17 fold enrichment (6-mer frequency, TF over GST control) | 1.29 fold enrichment (6-mer frequency, TF over GST control) | 1.26 fold enrichment (6-mer frequency, TF over GST control) | 1.23 fold enrichment (6-mer frequency, TF over GST control) | 1.34 fold enrichment (6-mer frequency, TF over GST control) | 1.24 fold enrichment (6-mer frequency, TF over GST control)
2 | TGATGG | 1.16 fold enrichment (6-mer frequency, TF over GST control) | 1.34 fold enrichment (6-mer frequency, TF over GST control) | 1.26 fold enrichment (6-mer frequency, TF over GST control) | 1.51 fold enrichment (6-mer frequency, TF over GST control) | 1.29 fold enrichment (6-mer frequency, TF over GST control) | 1.33 fold enrichment (6-mer frequency, TF over GST control) | 1.29 fold enrichment (6-mer frequency, TF over GST control) | 1.32 fold enrichment (6-mer frequency, TF over GST control) | 1.1 fold enrichment (6-mer frequency, TF over GST control) | 1.32 fold enrichment (6-mer frequency, TF over GST control)
3 | CTTTTG | 1.3 fold enrichment (6-mer frequency, TF over GST control) | 1.38 fold enrichment (6-mer frequency, TF over GST control) | 1.36 fold enrichment (6-mer frequency, TF over GST control) | 1.36 fold enrichment (6-mer frequency, TF over GST control) | 1.42 fold enrichment (6-mer frequency, TF over GST control) | 1.35 fold enrichment (6-mer frequency, TF over GST control) | 1.25 fold enrichment (6-mer frequency, TF over GST control) | 1.39 fold enrichment (6-mer frequency, TF over GST control) | 1.43 fold enrichment (6-mer frequency, TF over GST control) | 1.3 fold enrichment (6-mer frequency, TF over GST control)
4 | AATCTG | 1.41 fold enrichment (6-mer frequency, TF over GST control) | 1.4 fold enrichment (6-mer frequency, TF over GST control) | 2.17 fold enrichment (6-mer frequency, TF over GST control) | 1.52 fold enrichment (6-mer frequency, TF over GST control) | 1.57 fold enrichment (6-mer frequency, TF over GST control) | 1.55 fold enrichment (6-mer frequency, TF over GST control) | 1.45 fold enrichment (6-mer frequency, TF over GST control) | 1.47 fold enrichment (6-mer frequency, TF over GST control) | 2.75 fold enrichment (6-mer frequency, TF over GST control) | 1.58 fold enrichment (6-mer frequency, TF over GST control)
5 | AAACTC | 1.18 fold enrichment (6-mer frequency, TF over GST control) | 1.22 fold enrichment (6-mer frequency, TF over GST control) | 1.18 fold enrichment (6-mer frequency, TF over GST control) | 1.26 fold enrichment (6-mer frequency, TF over GST control) | 1.22 fold enrichment (6-mer frequency, TF over GST control) | 1.04 fold enrichment (6-mer frequency, TF over GST control) | 1.3 fold enrichment (6-mer frequency, TF over GST control) | 1.25 fold enrichment (6-mer frequency, TF over GST control) | 1.18 fold enrichment (6-mer frequency, TF over GST control) | 1.22 fold enrichment (6-mer frequency, TF over GST control)
6 | TATAGG | 1.15 fold enrichment (6-mer frequency, TF over GST control) | 1.24 fold enrichment (6-mer frequency, TF over GST control) | 1.2 fold enrichment (6-mer frequency, TF over GST control) | 1.34 fold enrichment (6-mer frequency, TF over GST control) | 1.05 fold enrichment (6-mer frequency, TF over GST control) | 1.14 fold enrichment (6-mer frequency, TF over GST control) | 1.26 fold enrichment (6-mer frequency, TF over GST control) | 1.19 fold enrichment (6-mer frequency, TF over GST control) | 1.42 fold enrichment (6-mer frequency, TF over GST control) | 1.13 fold enrichment (6-mer frequency, TF over GST control)
7 | GTCTTT | 1.14 fold enrichment (6-mer frequency, TF over GST control) | 1.22 fold enrichment (6-mer frequency, TF over GST control) | 1.22 fold enrichment (6-mer frequency, TF over GST control) | 1.26 fold enrichment (6-mer frequency, TF over GST control) | 1.22 fold enrichment (6-mer frequency, TF over GST control) | 1.21 fold enrichment (6-mer frequency, TF over GST control) | 1.12 fold enrichment (6-mer frequency, TF over GST control) | 1.27 fold enrichment (6-mer frequency, TF over GST control) | 1.24 fold enrichment (6-mer frequency, TF over GST control) | 1.13 fold enrichment (6-mer frequency, TF over GST control)
